Sampled rows, rich in hits. Any-hit rate of the full collection: about 21%.
RORg inh: qHTS for inhibitors of ROR gamma transcriptional activity; Potency, µM (titrated, usually from 53.6 µM), inactives show top-dose activity change, negative = inhibition, most hits filed as inhibitors; Drosophila S2 Gal4-RORgamma UAS-luciferase reporter, 20 h; Nuclear receptor ROR-gamma (Mus musculus), P51450; actives 5.4% (n = 310,000); AID 2551, 2010; note: potency is the fitted concentration of half-maximal effect; nearly all actives have a fitted effect of over 60% in size
Target sequence (P51450 whole entry, looked up, the tested form may be a part): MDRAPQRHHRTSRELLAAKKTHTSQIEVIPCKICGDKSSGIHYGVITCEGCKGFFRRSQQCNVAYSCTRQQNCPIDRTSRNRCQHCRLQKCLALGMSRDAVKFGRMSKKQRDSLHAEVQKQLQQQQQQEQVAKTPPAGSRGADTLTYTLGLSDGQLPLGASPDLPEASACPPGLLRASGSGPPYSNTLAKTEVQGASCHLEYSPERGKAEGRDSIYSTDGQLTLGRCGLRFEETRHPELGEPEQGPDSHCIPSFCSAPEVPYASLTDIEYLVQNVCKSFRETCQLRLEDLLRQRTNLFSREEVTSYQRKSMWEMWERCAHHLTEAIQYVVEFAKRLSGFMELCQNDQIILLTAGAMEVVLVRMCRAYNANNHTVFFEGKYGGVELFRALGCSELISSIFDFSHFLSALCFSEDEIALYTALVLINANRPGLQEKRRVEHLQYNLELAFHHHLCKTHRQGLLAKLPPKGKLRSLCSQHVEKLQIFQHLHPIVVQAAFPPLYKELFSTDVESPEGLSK
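Compounds are pin-transferred onto Drosophila Schneider cells expressing a copper-inducible Gal4–ROR gamma transactivation domain fusion. After 1 hr, copper sulfate is added to 700 uM final; luciferase is read 20 hr later.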
IL1B secr inh: qHTS for Inhibitors of Inflammasome Signaling: IL-1-beta AlphaLISA Primary Screen; THP-1 LPS/ATP IL-1B secretion, AlphaLISA, 16 h; active compounds read low; activity change, % at 57.5 µM; actives 4.7% (n = 360,000); AID 743279, 2014; in the data active = activity change below about -50%; inconclusive = mostly about -30% to -49%
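THP-1 cells pretreated 1 hr with compounds (up to 57.5 uM final), then stimulated with LPS (250 ng/mL final) plus ATP (1.25 mM final); secreted IL-1B measured by AlphaLISA after 16 hr, decreased signal indicating inhibition.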
ELG1 repair inh: qHTS screen for small molecules that inhibit ELG1-dependent DNA repair in human embryonic kidney (HEK293T) cells expressing luciferase-tagged ELG1; actives 2.3% (n = 330,000); Potency, µM (top dose mostly 46.1 µM), for inactives: at the top dose activity change, negative = inhibition, usual class: inhibitors; AID 504467, 2011; HEK293T ELG1-luciferase reporter, luminescence, 16 h; DNA damage induced by 5-fluorouridine; note: potency is the fitted concentration of half-maximal effect; nearly all actives have a fitted effect of over 55% in size
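HEK293T cells expressing luciferase-tagged ELG1 (2,000/well) received 5-Fluorouridine plus compound or DMSO for 16 hr at 37 °C. Luciferase was read by ONE-Glo luminescence after 30 min at room temperature.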
DT40 TDP1 CPT: qHTS for Inhibitors of human tyrosyl-DNA phosphodiesterase 1 (TDP1): qHTS in cells in presence of CPT; actives 12% (n = 420,000); chicken DT40 Tdp1-/-;hTDP1 cells + 20 nM CPT, ATP luminescence, 48 h; Potency, µM (doses to about 46.2 µM), inactives show at the highest dose activity change, negative = growth inhibition, most hits filed as inhibitors; AID 686979, 2013; note: potency is the fitted concentration of half-maximal effect; nearly all actives have a fitted effect of over 55% in size
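Cell growth measured by CellTiter-Glo luminescence after a minimum 48 h, 37 C compound exposure with 20 nM CPT in Tdp1-knockout DT40 cells stably expressing hTDP1, seeded 400/well; qHTS titration format.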
DT40 TDP1 no CPT: qHTS for Inhibitors of human tyrosyl-DNA phosphodiesterase 1 (TDP1): qHTS in cells in absence of CPT; DT40 Tdp1-/- hTDP1 cells, no CPT, ATP luminescence, 48 h; Potency, µM (top dose mostly 46.2 µM), for inactives: top-dose activity change, negative = growth inhibition, hits mostly inhibitors; actives 15% (n = 420,000); note: potency is the fitted concentration of half-maximal effect; nearly all actives have a fitted effect of over 55% in size
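Seeded 400 DT40-hTDP1 cells/well (vehicle DMSO, no 20 nM CPT); pinned compounds; ≥48 hr at 37 °C; CellTiter-Glo luminescence as viability measure.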
Gal4-VP16 FLuc: VP16 counterscreen qHTS for inhibitors of ROR gamma transcriptional activity | AID 2546, 2010 | Potency, µM (doses to about 53.6 µM), for inactives: at the highest dose activity, negative = inhibition, usual class: inhibitors | actives 3.5% (n = 310,000) | Drosophila S2 Gal4-VP16 UAS-luciferase, luminescence, 20 h;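 note: Gal4-VP16 expression switched on by copper sulfate through the metallothionein promoter; potency is the fitted concentration of half-maximal effect; nearly all actives have a fitted effect of over 50% in size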
The depositor's hits bear a star; ? = inconclusive; . = no result given; ! = repeats disagree; [ ] = another dose, or the depositor's remark. Unless noted, calls come from the whole dose curve; as a rule, active = well fitted curve in the direction sought with a large enough effect; inconclusive = small, poorly fitted or top-dose-only effect, or another doubt; inactive = no such curve, though single readings can be large; an effect the other way counts as inactive or inconclusive. % is set by controls: 0 for no effect and ±100 for the full control effect.

SMILES | RORg inh | IL1B secr inh | ELG1 repair inh | DT40 TDP1 CPT | DT40 TDP1 no CPT | Gal4-VP16 FLuc
C#CCN1C(=O)S/C(=C\c2ccc(N3CCOCC3)cc2C)C1=O | 11.0% | 0.0 | ? | ? | 7.31µM* | 25.1%
C[C@]12CCC(=O)C=C1CC[C@@H]1C2CC[C@]2(C)C(=O)CCC12 (stereo partly specified) | 0.2% | -16.1 | -19.3% | -10.3% | -15.7% | 9.5%
CCOc1cc2c(cc1OCC)-n1cccc1C(c1ccc(C)cc1C)NC2 (stereo unspecified) | -7.3% | -90.0* | -10.5% | ? | ? | -6.3%
CNC(=O)OCCc1n(C)cc[n+]1C | -1.8% | -2.9 | 3.8% | 7.7% | -0.7% | -0.8%
Cc1ccc2c(c1)C(c1ccccc1)NCC(=O)N2 (stereo unspecified) | 2.2% | 46.7 | 5.2% | -5.1% | ? | -13.9%
O=C1CN=C(c2ccccc2Cl)c2cc(Cl)ccc2N1Cc1cccc(Cl)c1 | . | . | . | 20.6µM* | ? | .
CCCCC/C=C\C[C@@H](/C=C/C=C\C/C=C\CCCC(=O)O)OO | -0.6% | . | . | -0.5%[0.628 µM] | 13.9%[0.628 µM] | 10.8%
COC(=O)c1ccccc1C(=O)c1ccc(OCCN2CCCCC2)cc1 | -9.2% | . | . | ? | -28.0% | -7.1%
CC1=CC2OC3CC4OC(=O)C=CC=CC(=O)OCCC(C)C(O)C(=O)OCC2(CC1O)C4(C)C31CO1 (stereo unspecified) | . | -97.7* | . | 0.146µM* | 0.164µM* | .
CNC(=O)N(C)c1ccc(C(O)(C(=O)OC)C(F)(F)F)cc1 (stereo unspecified) | 6.8% | 25.3 | 0.0% | 10.7% | -7.5% | 4.0%
Cc1nc2ccc(NC(=O)C3COc4ccccc4O3)cc2s1 (stereo unspecified) | 29.5% | 0.1 | ? | ? | ? | 4.4%
O=C(CCCN1CCC2(CC1)C(=O)NCN2c1ccccc1)c1ccc(F)cc1 | 36.9% | -8.2 | ? | ? | ? | -1.6%
COc1ccc(C(=O)OC2C[C@H]3CC[C@@H](C2)N3C)cc1OC (stereo partly specified) | -16.4%[16.9 µM] | . | . | . | . | 8.7%[17 µM]
c1ccc(C[n+]2ccccc2)cc1 | . | 0.0 | 15.3% | ? | 16.4µM* | .
CN(Cc1ccccc1)C(=O)Cn1c(=O)oc2cc(S(=O)(=O)NCc3ccccc3)ccc21 | ? | 0.0 | ? | 14.6µM* | 20.6µM* | ?
Cc1cc(C)cc(-n2c(=O)[nH]c3ccccc3c2=O)c1 | . | . | . | 18.4µM* | ? | .
CN1C(=O)CC(=O)N(c2ccccc2)c2cc(Cl)ccc21 | 10.6% | . | . | -18.1% | -11.8% | -4.9%
COc1ccc(-c2coc3cc(OC(=O)N4CCOCC4)ccc3c2=O)cc1 | 15.0% | 0.1 | ? | 13µM* | 18.4µM* | -5.8%
CCOc1ccc(N2C(=O)c3ccccc3C2=O)cc1 | 42.7% | -20.4 | ? | 2.8% | 0.6% | -2.2%
CCCC[C@H]1C(=O)O[C@H](C)[C@H](NC(=O)c2cccc(NC=O)c2OC)C(=O)O[C@@H](C)[C@@H]1OC(=O)CC(C)C | 1.78µM* | . | . | ? | 6.75µM* | 1.78µM*
